In assay [1] the test system is Wnt5a (protein binding on small-molecule microarray). Put plainly: small molecules binding Wnt5a protein – biophysical, small-molecule microarray, 635/667 nm fluorescence, primary screen (AID 1142).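 Note: fluorescence read at 667 nm with signal to noise per printed feature.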 The settings on record: 635 nm fluorescence, higher = more signal.
A short description of assay [2]: ATP-based viability of Huh7 replicon cells – cell-based, CellTiter-Glo luminescence, basal, 48 h, cytotoxicity control for HCV replication inhibitor project, primary screen (AID 1143).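 Note: Huh7 hepatoma cells carrying a hepatitis C replication reporter with no stimulus; test concentration not given here.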 The settings on record: higher = more signal, called active from +8 up or from −8 down.
A short description of assay [3]: Pseudomonas biofilm growth suppression – PAO1 strain, BacTiter-Glo luminescence, LB-PBS, primary screen (AID 1144). The settings on record: P. aeruginosa PAO1 biofilm, 12 h, higher = more signal.
The nature of assay [4]: basal CRE-LacZ reporter activity in PC12 – cell-based, unstimulated, primary screen (AID 1145). The following applies: no forskolin, luminescence, 4.5 h, higher = more signal, called active from +8 up or from −8 down.
Assay [5] is described as follows: forskolin-driven CRE-LacZ activity in PC12 – cell-based, CRE-LacZ reporter, forskolin-stimulated, primary screen (AID 1146).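 Note: PC12 cells with 6xCRE LacZ reporter stimulated by forskolin 10 µM; beta-galactosidase reporter signal reflecting CREB driven transcription.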 The settings on record: luminescence, 4.5 h, higher = more signal, called active from +8 up or from −8 down.
Assay [6] deals with Streptavidin (Streptomyces avidinii) (UniProt P22629). Briefly: compounds binding control protein streptavidin – biophysical, small-molecule microarray, 635/667 nm fluorescence, artefact control for SMM compound annotation, primary screen (AID 1147).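 Note: signal reflects streptavidin binding to arrayed compounds as a control protein.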 The following applies: higher = more signal.
Streptavidin (Streptomyces avidinii), sequence (P22629 whole entry, looked up): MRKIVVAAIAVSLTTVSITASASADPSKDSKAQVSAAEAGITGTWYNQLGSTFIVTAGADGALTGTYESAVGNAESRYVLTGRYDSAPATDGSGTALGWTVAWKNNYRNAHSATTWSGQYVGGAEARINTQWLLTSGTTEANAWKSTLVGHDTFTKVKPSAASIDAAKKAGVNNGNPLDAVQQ
A short description of assay [7]: probe aInhba binding on compound microarray – biochemical, small-molecule microarray, 635/667 nm fluorescence, primary screen (AID 1148).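 Note: score merges 667nm spot fluorescence with signal-to-noise for antibody binding to printed compounds.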 The settings on record: higher = more signal.
The target in assay [8] is Torsin-1A (Homo sapiens) (UniProt O14656). Briefly: TOR1A wild-type binding on microarray – cell lysate, small-molecule microarray, lysate, 635/667 nm, primary screen (AID 1149). The settings on record: COS7 hTOR1A-WT lysate, 635 nm fluorescence, higher = more signal.
Torsin-1A (Homo sapiens), sequence (O14656 whole entry, looked up): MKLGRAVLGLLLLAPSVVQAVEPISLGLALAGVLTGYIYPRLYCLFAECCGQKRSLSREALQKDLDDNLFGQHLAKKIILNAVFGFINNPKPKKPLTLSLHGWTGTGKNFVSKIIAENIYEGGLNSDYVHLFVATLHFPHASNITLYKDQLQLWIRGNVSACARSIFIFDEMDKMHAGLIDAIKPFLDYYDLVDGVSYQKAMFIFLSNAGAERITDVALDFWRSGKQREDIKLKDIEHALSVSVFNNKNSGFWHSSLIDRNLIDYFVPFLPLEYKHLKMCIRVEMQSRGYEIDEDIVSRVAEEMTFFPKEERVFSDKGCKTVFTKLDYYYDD
The target is the same in assay [9]. Put plainly: torsin A mutant lysate binding on microarrays – cell lysate, small-molecule microarray, COS7 lysate, 635/667 nm fluorescence, primary screen (AID 1150).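 Note: score pools 667 nm emission and signal to noise measuring lysate protein binding.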 The following applies: COS7 hTOR1A mutant lysate, 635 nm fluorescence, higher = more signal.
Assay [10] deals with Sonic hedgehog protein (Shh). Put plainly: Sonic hedgehog microarray binding compounds – biochemical, small-molecule microarray, 635/667 nm fluorescence, primary screen (AID 1151).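 Note: Shh protein binding to compounds spotted on small-molecule microarray slides; score combines spot fluorescence intensity with signal-to-noise across triplicate slides.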 The settings on record: 635 nm fluorescence, higher = more signal.

SMILES strings stand for the structures. Calls of active or inactive are those of the source. Unless noted, the rule behind the calls is not given here.

On to `CO[C@H]1O[C@H](CO)[C@@H](OC(=O)Nc2ccc(Oc3ccccc3)cc2)[C@H](OC(=O)Nc2ccc3c(c2)OCO3)[C@@H]1OC(=O)Nc1ccc2c(c1)OCO2`, for which the composite z-score turned out to be 1.31 in [1]; 0.894 in [6]; 0.415 in [7]; 0.626 in the assay with Torsin-1A (Homo sapiens) [8]; 1.58 with Torsin-1A (Homo sapiens) [9]; 1.66 in [10]. Further, the z-score is -2.74 (inactive) in assay [2], -0.168 (inactive) in assay [3], 0.502 (inactive) in assay [4] and -0.917 (inactive) in assay [5].
For the compound `COCCOC(=O)N1C(=O)[C@@]2(c3cc(C#CC4=CCCCC4)ccc31)[C@H](c1ccc(OCCO)cc1)N1[C@H](c3ccccc3)[C@H](c3ccccc3)OC(=O)[C@H]1[C@@H]2C(=O)N1CCc2cc(OC)c(OC)cc2C1`, the composite z-score in assay [1] was found to be 0.687; in [6] it was 0.606; in assay [7], 0.346; with Torsin-1A (Homo sapiens) [8] it was 0.359; with Torsin-1A (Homo sapiens) [9], 1.17; in assay [10], 1.32. The z-score in assay [2] was -0.496 (inactive); in [3] it was -0.536 (inactive); in assay [4], -0.258 (inactive); in [5], -0.513 (inactive).
Consider `[N-]=[N+]=Nc1ccccc1[C@H]1OC(c2ccc(OCCCO)cc2)=N[C@@]1(Cc1ccccc1)C(=O)N1CCOCC1`, for which the composite z-score in [1] is 0.267; in [6], 2.01; in assay [7], 0.554; with Torsin-1A (Homo sapiens) [8], 0.124; in the assay with Torsin-1A (Homo sapiens) [9], 0.212; in [10], 0.672. Moreover, the z-score was -4.05 (inactive) in [2], -0.622 (inactive) in assay [3], -0.0341 (inactive) in assay [4] and -1.62 (inactive) in assay [5].
As to `O=C(O)[C@H]1C[C@H]2C(=O)N3CCC[C@H]3C(=O)N2[C@H]1c1ccc(O)cc1`, the composite z-score in [1] is -0.32; in [6] it was -1.29; in assay [7], -0.122; with Torsin-1A (Homo sapiens) [8], 0.244; with Torsin-1A (Homo sapiens) [9], 0.109; in [10] it was 0.0164. In addition, the z-score is -0.44 (inactive) in assay [2], -0.0598 (inactive) in [3], -0.122 (inactive) in [4] and -0.233 (inactive) in assay [5].
With `COCCOC(=O)N1C(=O)[C@@]2(c3cc(C#CCCO)ccc31)[C@H](c1ccc(OCCO)cc1)N1[C@H](c3ccccc3)[C@H](c3ccccc3)OC(=O)[C@H]1[C@@H]2C(N)=O`, the composite z-score in [1] turned out to be 0.711; in [6] it was 0.266; in assay [7], 0.364; with Torsin-1A (Homo sapiens) [8], 0.271; in the assay with Torsin-1A (Homo sapiens) [9] it was 0.569; in assay [10], 0.811. Further, the z-score was -1.47 (inactive) in [2], 0.502 (inactive) in [3], 0.209 (inactive) in assay [4] and 1.71 (inactive) in [5].
As for `O[C@@H](Cc1ccccc1)[C@@H](/C=C/C1CC1)NCc1cccc(Cl)c1`, the composite z-score in [1] is -1.11; in [6] it was -1; in assay [7], -0.21; with Torsin-1A (Homo sapiens) [8], -1.12; with Torsin-1A (Homo sapiens) [9], -0.447; in assay [10], -1. Besides, the z-score was -3.2 (inactive) in assay [2], -0.852 (inactive) in [3], 4.76 (inactive) in assay [4] and -0.426 (inactive) in assay [5].
Consider `COCC(=C=CC[C@@H](O)c1ccc(OCCO)cc1)C[C@@H](O)c1ccccn1`, for which the composite z-score in assay [1] is 0.117; in assay [6] it was 0.556; in assay [7], 0.0001; with Torsin-1A (Homo sapiens) [8], 0.0308; in the assay with Torsin-1A (Homo sapiens) [9], -0.467; in [10] it was 1.04. The z-score is 0.0073 (inactive) in assay [2], 0.0661 (inactive) in assay [3], -0.0602 (inactive) in assay [4] and 2.62 (inactive) in assay [5].
Take `O=C1O[C@H](c2ccccc2)[C@H](c2ccccc2)N2[C@H]1[C@@H](C(=O)N1CCN(c3ncccn3)CC1)[C@]1(C(=O)Nc3ccc(C#CC4=CCCCC4)cc31)[C@H]2c1ccccc1OCCO`: the composite z-score in [1] was determined as 0.406; in [6], 0.895; in assay [7] it was 0.772; in the assay with Torsin-1A (Homo sapiens) [8] it was 0.0637; with Torsin-1A (Homo sapiens) [9] it was 0.0096; in [10], 1.79. Moreover, the z-score in assay [2] is -3.34 (inactive); in assay [3] it was -0.869 (inactive); in assay [4], -0.581 (inactive); in assay [5], -0.111 (inactive).
As for `COc1ccc(CCNC(=O)[C@@]2(C)c3ccccc3C(=O)N(c3ccc(C)cn3)[C@H]2c2ccc(CO)cc2)cc1`, the composite z-score was -0.49 in [1]; -0.712 in assay [6]; -0.183 in assay [7]; -2.16 in the assay with Torsin-1A (Homo sapiens) [8]; -1.44 with Torsin-1A (Homo sapiens) [9]; -0.797 in assay [10]. The z-score in assay [2] is -0.998 (inactive); in assay [3], -0.604 (inactive); in assay [4], -0.0888 (inactive); in assay [5], -0.371 (inactive).
For `O=C(NCCN1CCOCC1)[C@@H]1c2ccccc2C(=O)N(Cc2cc(C(F)(F)F)cc(C(F)(F)F)c2)[C@H]1c1ccc(CO)cc1`, the composite z-score was 0.556 in assay [1]; -0.601 in [6]; 0.0154 in [7]; -0.027 with Torsin-1A (Homo sapiens) [8]; 0.133 in the assay with Torsin-1A (Homo sapiens) [9]; -0.211 in assay [10]. Besides, the z-score is -0.0199 (inactive) in assay [2], 0.623 (inactive) in assay [3], 0.468 (inactive) in assay [4] and -0.713 (inactive) in assay [5].
For the compound `OCCCC1=CC(C2CC2)N(Cc2cccc(OC(F)(F)F)c2)CC1` (stereo not given), the composite z-score in assay [1] was -0.416; in assay [6] it was -0.753; in assay [7] it was -0.213; with Torsin-1A (Homo sapiens) [8] it was -0.176; with Torsin-1A (Homo sapiens) [9], -0.773; in assay [10], 1. The z-score is -0.28 (inactive) in assay [2], 0.129 (inactive) in assay [3], 0.0882 (inactive) in assay [4] and 0.0103 (inactive) in [5].
In the case of `CC(=O)n1cc(C(O)C2C=CC3C(=O)NC(=O)C3N2Nc2ccccn2)c2ccccc21` (stereo not given), the composite z-score was determined as 0.109 in assay [1]; 0.153 in assay [6]; 0.23 in assay [7]; 0.865 with Torsin-1A (Homo sapiens) [8]; 0.153 with Torsin-1A (Homo sapiens) [9]; 0.41 in assay [10]. Also, the z-score is 0.713 (inactive) in assay [2], -0.781 (inactive) in assay [3], -0.14 (inactive) in assay [4] and 0.593 (inactive) in assay [5].
`CC(C)[Si](C#C[Si](C(C)C)(C(C)C)C(C)C)(O[C@H](C)c1cn(Cc2ccccc2)nn1)C(C)C`: the composite z-score is 0.0406 in [1]; 1.32 in [6]; -0.0405 in [7]; 0.709 in the assay with Torsin-1A (Homo sapiens) [8]; 0.5 in the assay with Torsin-1A (Homo sapiens) [9]; 0.372 in [10]. Also, the z-score in [2] was -0.182 (inactive); in [3], -0.324 (inactive); in [4], -0.0848 (inactive); in [5] it was -0.624 (inactive).
With `CC(C)(C)OC(=O)CC[C@]1(C(=O)NCCN2CCOCC2)COC(c2ccc(OCCCO)cc2)=N1`, the composite z-score worked out at 0.681 in assay [1]; 0.344 in assay [6]; 0.0227 in assay [7]; 0.717 in the assay with Torsin-1A (Homo sapiens) [8]; 1.37 with Torsin-1A (Homo sapiens) [9]; 0.998 in assay [10]. The z-score in [2] was -0.102 (inactive); in assay [3] it was -0.192 (inactive); in assay [4], 0.157 (inactive); in assay [5] it was -0.168 (inactive).
